A selection: hits, their analogues and other compounds. The true share with any hit is near 21%.
D3 ag = agonists of human D3 dopamine receptor; P35462; D3R DiscoveRx beta-arrestin cells, luminescence, 90 min; max activation, %; actives 0.58% (n = 410,000); AID 652048; in the data active means max activation above about 30%; further: 0% is about no effect
Target sequence (P35462 whole entry, looked up): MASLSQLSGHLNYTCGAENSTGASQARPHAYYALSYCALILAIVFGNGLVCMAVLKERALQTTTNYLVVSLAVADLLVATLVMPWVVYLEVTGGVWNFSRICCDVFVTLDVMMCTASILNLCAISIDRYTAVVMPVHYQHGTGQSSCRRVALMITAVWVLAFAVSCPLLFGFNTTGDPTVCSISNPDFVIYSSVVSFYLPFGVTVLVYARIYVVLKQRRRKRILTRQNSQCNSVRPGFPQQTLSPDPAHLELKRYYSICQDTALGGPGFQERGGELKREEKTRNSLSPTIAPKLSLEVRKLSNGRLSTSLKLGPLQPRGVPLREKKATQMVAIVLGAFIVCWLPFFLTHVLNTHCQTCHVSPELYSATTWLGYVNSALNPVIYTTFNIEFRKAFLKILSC
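Agonist mode: compounds and dopamine controls were applied to plated cells for 90 min at 37 degrees C after an overnight attachment at 1500 cells/well. Luminescent read-out followed 30 - 60 minutes at room temperature with DiscoveRx detection reagent.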
DT40 TDP1 CPT = growth inhibition of DT40 Tdp1-/-;hTDP1 cells with camptothecin (screen for TDP1 inhibitors). chicken DT40 Tdp1-/-;hTDP1 cells + 20 nM CPT, ATP luminescence, 48 h. Potency, µM (titrated, usually from 46.2 µM), for the others: at the highest dose activity change, negative = growth inhibition, most hits filed as inhibitors. actives 12% (n = 420,000); further: potency means the concentration at half of the fitted maximal effect; on the % scale 0 is the no-effect control and ±100 the full control effect; nearly all actives have a fitted effect of over 55% in size
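Cell growth measured by CellTiter-Glo luminescence after a minimum 48 h, 37 C compound exposure with 20 nM CPT in Tdp1-knockout DT40 cells stably expressing hTDP1, seeded 400/well; qHTS titration format.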
DRD3 antagonist = blocks the human D3 dopamine receptor; P35462; D3R cells, DiscoveRx beta-arrestin luminescence, antagonist mode; stronger effect = lower value; max response, negative = inhibition, %; actives 2.5% (n = 360,000); in the data active means max response below about -50%; inconclusive means no clear call, values can overlap the other calls; further: on the % scale 0 is the no-effect control and ±100 the full control effect
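Cells plated overnight at 1500 cells/well, then exposed to library compounds with dopamine controls for 90 minutes at 37 degrees C. DiscoveRx reagent added for 30–60 minutes at room temperature; luminescence read, quantitative HTS format.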
TDP1 cell noCPT = qHTS for Inhibitors of human tyrosyl-DNA phosphodiesterase 1 (TDP1): qHTS in cells in absence of CPT; DT40 Tdp1-/- hTDP1 cells, no CPT, ATP luminescence, 48 h; actives 15% (n = 420,000); AID 686978, 2013; Potency, µM (doses to about 46.2 µM), without a hit: at the highest dose activity change, negative = growth inhibition, actives largely listed as inhibitors; further: potency means the concentration at half of the fitted maximal effect; on the % scale 0 is the no-effect control and ±100 the full control effect; nearly all actives have a fitted effect of over 55% in size
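Compound effects on proliferation are scored in DT40 Tdp1-/-;hTDP1 cells in the absence of CPT. ATP levels (CellTiter-Glo luminescence) are recorded after a ≥48 hr, 37 °C incubation.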
ClpP mod = qHTS Assay for Activators of ClpP | purified B. subtilis ClpP, FRET peptide cleavage, 20 min | Potency, µM (series often up to 57.5 µM), without a hit: top-dose activity change, negative = active | actives 1.9% (n = 340,000) | AID 651965, 2013; active means well fitted falling curve with a large enough effect; inconclusive means small, poorly fitted or top-dose-only effect; inactive means no such curve, though single readings can be large or run the other way; further: potency means the concentration at half of the fitted maximal effect; the source files actives as falling curves though it sought activators and does not explain the sign; nearly all actives have a fitted effect of over 65% in size
Target sequence (P80244 whole entry, looked up): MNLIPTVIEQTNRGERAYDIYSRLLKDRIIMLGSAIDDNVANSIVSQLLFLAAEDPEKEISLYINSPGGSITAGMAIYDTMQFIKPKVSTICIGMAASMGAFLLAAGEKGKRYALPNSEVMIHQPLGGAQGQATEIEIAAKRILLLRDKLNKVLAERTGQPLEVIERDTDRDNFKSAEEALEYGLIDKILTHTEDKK
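ClpP 10 microg/mL final, pH 8 Tris/KCl buffer with BSA, glycerol, Tween-20; compound pinned in; FRET-FV substrate; RT 20 min; Ex320/Em430; ΔFRET vs ADEP 5.8 microM, DMSO, no enzyme.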
IL-1B inflam inh = blocks inflammasome-driven IL-1 beta release. THP-1 LPS/ATP IL-1B secretion, AlphaLISA, 16 h; stronger effect = lower value. activity change, % at 57.5 µM. actives 4.7% (n = 360,000). AID 743279; in the data active means activity change below about -50%; inconclusive means mostly about -30% to -49%; further: on the % scale 0 is the no-effect control and ±100 the full control effect
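THP-1 cells pretreated 1 hr with compounds (up to 57.5 uM final), then stimulated with LPS (250 ng/mL final) plus ATP (1.25 mM final); secreted IL-1B measured by AlphaLISA after 16 hr, decreased signal indicating inhibition.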
An asterisk follows results filed as active; ? = inconclusive; / = no result given. Unless noted, the call rests on the fitted dose curve; in most records, active means well fitted inhibition curve with a large enough effect; inconclusive means small, poorly fitted or top-dose-only effect; inactive means flat fitted curve, though single readings scatter.

SMILES	D3 ag	DT40 TDP1 CPT	DRD3 antagonist	TDP1 cell noCPT	ClpP mod	IL-1B inflam inh
Cc1cccc(NC(=O)c2nc[nH]c2C(=O)Nc2cccc(C)c2)c1	3.9	?	11.4	10.3µM*	/	3.1
C[C@@H]1CN([C@@H](C)CO)C(=O)c2cccc(NC(=O)Nc3ccc(F)cc3)c2O[C@@H]1CN(C)Cc1ccc(Oc2ccccc2)cc1	-14.1	13µM*	-70.7*	18.4µM*	-21.0%	18.8
COc1ccc(C2C3=C(CC(c4ccco4)CC3=O)Nc3ccccc3N2C(C)=O)cc1 (configuration not stated)	-0.4	-19.6%	0.7	-22.1%	-20.3%	7.7
CCCCCOC(=O)CSc1nc2c(c(=O)[nH]c(=O)n2C)n1CCc1ccccc1	0.8	?	-19.9	?	2.1%	15.9
Cc1cccn2c(=O)nc(SCC(=O)NCc3ccccc3)nc12	8.2	?	-9.6	?	/	2.7
O=c1nc(SCc2c(F)cccc2Cl)nc(-c2ccccc2)[nH]1	2.2	-19.9%	-1.2	-23.0%	/	18.3
CCc1ccc2oc(C(=O)NCc3ccc(S(N)(=O)=O)cc3)c(C)c2c1	-2.3	-18.1%	-5.9	-17.8%	/	21.6
O=C(O)CCCN1C(=O)C2C3CCC(C3)C2C1=O (configuration not stated)	3.1	?	-73.4*	1.2%	-2.3%	23.0
CCCn1c(C(C)Nc2nc(-c3ccc(Cl)c([N+](=O)[O-])c3)cs2)nc2ccccc21 (configuration not stated)	-29.2	23.1µM*	-5.4	?	-1.3%	-15.9
Cc1ccc(Cc2c(-c3cccc(Cl)c3)nc3ccc(Cl)cn23)cc1	8.5	?	38.4	?	-25.2%	7.0
Brc1ccc2c(c1)CNc1c(ncnc1N1CCOCC1)O2	4.1	15.8µM*	43.7	?	-0.6%	-12.4
COc1ccc(Cl)cc1C(=O)Nc1ccc2nc3n(c(=O)c2c1)CCCC3	1.5	14.6µM*	16.1	18.4µM*	0.2%	-16.2
COc1ccc2[nH]c(=O)c(CN(C(=O)c3cccc(Cl)c3)c3ccccc3C)cc2c1	2.4	?	/	?	-14.4%	/
CC(C)(C)c1ccc(C(=O)N2CCC(c3noc(-c4ccc(S(=O)(=O)N5CCCC5)cc4)n3)CC2)cc1	19.2	20.6µM*	/	18.4µM*	0.2%	/
CCOc1ccc(C(=O)NNC(=O)CN2C(=O)NC3(CCCC3)C2=O)cc1	5.3	-3.7%	-25.1	6.4%	-1.1%	21.6
Nc1cccc(Oc2cnccn2)c1	5.8	6.7%	12.3	6.3%	0.2%	0.6
O=C(NCc1ccccc1)c1ccc(NC(=O)C2CCCCC2)cc1	13.5	-18.5%	-0.9	-26.9%	-0.8%	64.9
COC(=O)CNC(=O)Nc1cc(C(=O)NCc2ccc(C)cc2)ccc1N1CCCC1	2.5	2.0%	/	-21.5%	-16.2%	/
CCOc1ccccc1NC(=O)c1cc2ccccc2oc1=O	1.6	6.5%	0.0	0.5%	-1.2%	3.0
COCCn1c(=O)cnc2cnc(Nc3ccccc3)nc21	/	9.2µM*	/	14.6µM*	/	/
CCOC(=O)c1c(-c2ccc(C)cc2)csc1/N=C/N(C)C	1.1	?	-6.5	?	1.7%	-11.0
Cc1cccc(NC(=O)c2nc[nH]c2C(=O)N2CCN(c3ccccc3)CC2)c1	18.3	-6.5%	22.9	-14.3%	6.3%	-0.9
CC1CC(=O)c2c(cc3c(-c4c(O)cc(O)c5c(O)c6c(cc45)OC(C)CC6=O)c(O)cc(O)c3c2O)O1 (configuration not stated)	2.2	1.03µM*	-17.6	1.3µM*	1.1%	3.4
COc1ccc(-c2ccc(CN3C(C(C)C)C(=O)N(Cc4cn(Cc5ccco5)nn4)CCS3(=O)=O)cc2)cc1OC (configuration not stated)	1.9	?	10.0	?	-16.2%	12.0
O=C(NCC(c1ccc(F)cc1)N1CCOCC1)c1ccc(C(=O)c2ccccc2)cc1 (configuration not stated)	-3.4	?	-19.2	20.6µM*	/	-10.2
SMILES	D3 ag	DT40 TDP1 CPT	DRD3 antagonist	TDP1 cell noCPT	ClpP mod	IL-1B inflam inh
CCOc1ccc(CSC(=N)N)cc1Cl	-14.5	14.6µM*	-10.9	11.6µM*	-2.5%	-51.6*
O=C(Oc1ccc[nH]c1=O)c1ccc(F)cc1	7.6	47.7%	0.5	-12.5%	-0.4%	10.6
Cc1cccc(NC(=O)C2CCN(S(=O)(=O)c3c(C)noc3/C=C/c3ccco3)CC2)n1	-2.8	16.4µM*	-27.3	23.1µM*	-15.0%	?
CCOC(=O)C[C@H]1c2ccccc2S(=O)(=O)N1Cc1cc(OC)c(OC)c(OC)c1	-2.1	14.6µM*	5.5	10.3µM*	-0.4%	0.0
COc1ccc(NC(=O)Nc2nnc(SCC(=O)Nc3cccc(C)c3C)s2)cc1	-8.2	18.4µM*	/	7.31µM*	2.8%	/
Cc1ccc(N2CC(NC(=O)c3ccc4c(c3)OCO4)CC2=O)cc1 (configuration not stated)	-1.0	12.8%	/	-16.9%	-23.1%	/
CN(C)CCC(Oc1ccccc1OCc1ccccc1)c1ccccc1 (configuration not stated)	-15.6	?	?	16.4µM*	/	-90.1*
O=C(Oc1ccc(F)cc1)c1cccnc1	3.0	3.0%	-0.8	3.2%	1.6%	6.4
Cc1cccc(C)c1NC(=O)C(c1ccccc1OC(F)(F)F)N1CCN(C/C=C/c2ccccc2)CC1 (configuration not stated)	-14.8	16.4µM*	-63.3*	14.6µM*	2.3%	?
O=C(COC(=O)c1cc(-c2ccccc2)nc2c(Cl)cccc12)c1ccc(F)cc1	-11.3	-29.9%	/	?	-10.6%	/
CCCc1nc2ccc(C)cn2c1Cc1cccc(Cl)c1	6.2	?	36.7	16.4µM*	5.4%	2.1
Cc1ccc(C(C)(C)C)c(OCCN2CCCC2)c1	-7.2	2.9%	2.1	?	1.5%	-6.7
N/C(=N\OC(=O)c1cc([N+](=O)[O-])ccc1Cl)c1cccnc1	4.1	?	-10.7	?	-8.6%	-100.8*
CCN(CC)C(=O)C1=C(C)N(Cc2ccc(C(C)(C)C)cc2)C(=O)C(CC(=O)NCc2cccs2)C1 (configuration not stated)	-9.7	23.1µM*	-24.6	23.1µM*	1.0%	?
